Measured values reported in PubChem BioAssay AID1852 (Sanford-Burnham Center for Chemical Genomics, 2009).
Hit rate of the full screen: of about 2,500 compounds, about 1,100 (44%) were called active. The set was probably picked from earlier hits. This is one part of the list. Values without a mark were called inactive.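 The calls were made as follows: active = inhibition above 50% at 4 µM in the single-point screen; inactive = inhibition of 50% or less.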

Experiment: blockers of TNF-a NF-kB luciferase induction – cell-based, HEK293T NF-kB-Luc, luminescence, selectivity assay for NOD1/NOD2 signaling inhibitor project, primary screen (AID 1852)
Settings: TNF-a induced, 14 h, at 4 µM, active compounds read high
For `O=[N+]([O-])c1ccc(N/N=C/c2sc(N3CCOCC3)nc2-c2ccccc2)c(S(=O)(=O)Nc2ccc(Cl)cc2)c1`, the inhibition was 60.9% (active). In the case of `CC(C)Cc1ccc(C(C)C(=O)Nc2cccnc2)cc1` (stereo not given), the inhibition is reported as 22.5%. In the case of `Cc1ccc(-n2nc3c(=O)n(C(C)C(=O)NCCc4cccs4)nc(C)c3c2C)cc1` (stereo not given), the inhibition is reported as 60.4% (active). For `Cc1sc2ncnc(N3CCC(C(=O)N(C)CC(=O)Nc4ccccc4Cl)CC3)c2c1C`, the inhibition was 50.3% (active). `Cc1ccc(-n2ncc3c2CCCC3NC(=O)c2ocnc2C)cc1C` (stereo not given) showed an inhibition of 49.3%. For `COc1ccc(-c2cc(C(F)(F)F)nc(S(=O)(=O)CCCC(=O)Nc3cccnc3Cl)n2)cc1OC`, the inhibition was 88.1% (active). With `CC(NC(=O)OC(C)(C)C)C(=O)Oc1cc2oc(=O)cc(-c3ccccc3)c2cc1Cl` (stereo not given) the inhibition was 84.3% (active). In the case of `COc1ccc(-c2cc(C(F)(F)F)nc(S(C)(=O)=O)n2)cc1`, the inhibition is reported as 77.6% (active). `Oc1ccc(Oc2ccc3c(C(F)(F)F)cc(C(F)(F)F)nc3n2)cc1` gave an inhibition of 45.2%. With `O=C(c1ccc(S(=O)(=O)c2cccc(Cl)c2)c([N+](=O)[O-])c1)N1CCN(c2ccccn2)CC1` the inhibition was 35.5%. For `CC1=C/C(=N\OS(=O)(=O)c2ccccc2)C=CC1=O`, the inhibition was 57.4% (active). For `O=C(CCl)Nc1ccc(Sc2ccc(NC(=O)CCl)cc2)cc1`, the inhibition was 81.3% (active). With `CC(C)c1ccc(-n2c(-c3ccccc3)c[n+]3c2CCc2ccccc2-3)cc1` the inhibition was 86% (active). With `c1cnc(N2CCN(c3ccc4ccccc4n3)CC2)nc1` the inhibition was -118%. In the case of `CC(=O)Nc1ccc2nc(NC(=O)c3ccc([N+](=O)[O-])o3)sc2c1`, the inhibition is reported as 18.3%. Work on `COc1ccc(C(C(=O)NC2CCCCC2)N(C(=O)CCl)c2ccc(OC)cc2)cc1` (stereo not given) yielded an inhibition of 40.2%. With `Cc1c(NS(=O)(=O)c2ccc3c(c2)OCCO3)cccc1-c1nc2cccnc2s1` the inhibition was 48.1%. With `Cc1oc2c(F)c(F)c(F)c(F)c2c1S(=O)(=O)Nc1cccc(C(F)(F)F)c1` the inhibition was 87.4% (active). With `Nc1ccc(Oc2cccc(Oc3ccc(N)cc3)c2)cc1` the inhibition was 54.8% (active). With `Cc1ccc(S(=O)(=O)NCc2ccc(C(=O)N3CCN(c4ccc([N+](=O)[O-])cc4)CC3)cc2)cc1` the inhibition was 43.8%. In the case of `O=C(c1ccc(S(=O)(=O)c2ccc(F)cc2)c([N+](=O)[O-])c1)N1CCCCCC1`, the inhibition is reported as 27.8%. Work on `COc1ccc(C)cc1S(=O)(=O)N(CC(=O)Nc1cccc([N+](=O)[O-])c1)c1ccc(C)cc1` yielded an inhibition of 16.5%. In the case of `CCCNc1c(NS(=O)(=O)c2ccc3c(c2)CCCC3)c(=O)oc2ccccc12`, the inhibition is reported as -3.6%. With `Cc1nnc(N2CCCC(C(=O)Nc3cc(F)ccc3F)C2)c2nn(-c3ccccc3)c(C)c12` (stereo not given) the inhibition was 95.7% (active). Work on `O=C(Nc1ccc(Cl)cc1)c1cccc(N2C(=O)C3C4CCC(C4)C3C2=O)c1` (stereo not given) yielded an inhibition of 3.3%. For `COc1ccc(OC)c(Nc2c3c(nc4ccccc24)CCC3)c1`, the inhibition was 49.6%. For `COc1ccc2sc3c(=O)[nH]c4ccccc4c3c2c1`, the inhibition was 54.1% (active). With `Cc1cccc(C(=O)NNC2=C(C(=O)C(F)(F)F)CCC2)c1O` the inhibition was 93.3% (active). In the case of `CCc1ccc(S(=O)(=O)/N=C2\C=C(Nc3ccc(C(=O)O)cc3)C(=O)c3ccccc32)cc1`, the inhibition is reported as 49.3%. In the case of `Cc1nc2ccccc2c(C)c1C(=O)c1ccc(F)cc1`, the inhibition is reported as 66% (active). Molecule `CCOC(=O)C1CCN(c2ncnc3c2cnn3-c2ccc(Cl)cc2)CC1` has an inhibition of 36.4%. In the case of `Cc1ccc(NS(=O)(=O)c2sc3ccc(Cl)cc3c2C)cc1`, the inhibition is reported as 9.4%. For `COc1ccc2cc3c(N)nn(C(=O)c4cccc(F)c4)c3nc2c1`, the inhibition was 79.2% (active). In the case of `CC(=O)c1c(C)[nH]c(C(=O)OCC(=O)Nc2ccc(C)cc2[N+](=O)[O-])c1C`, the inhibition is reported as 79.4% (active). Work on `O=C(NC(NC(=S)Nc1ccccc1Cl)C(Cl)(Cl)Cl)c1cccc(Cl)c1` (stereo not given) yielded an inhibition of -7%. Molecule `CC(C)C[C@H](NC(=O)c1nc[nH]c1C(=O)N(C)Cc1ccccc1)C(=O)OC(C)(C)C` has an inhibition of 26.1%. For `O=S(=O)(c1ccc2c(c1)OCCO2)N1CCN(c2ncnc3sccc23)CC1`, the inhibition was 53.4% (active). Molecule `CCN1C(=O)/C(=C/c2nc3ccccc3c(=O)n2-c2ccccc2)c2ccccc21` has an inhibition of 40.6%. In the case of `C=C1CC2C(CCC3(C)C2CCC3(O)C(C)=O)C2(C)CCC(=O)C=C12` (stereo not given), the inhibition is reported as 13.6%. In the case of `CCOc1cc(/C=C2\CN(CC)C/C(=C\c3ccc(O)c(OCC)c3)C2=O)ccc1O`, the inhibition is reported as 96.7% (active). With `Cc1cccc(-c2nnc(NC(=O)c3ccc(Cl)cc3)o2)c1` the inhibition was 102% (active). `CC(=O)NC(=C(Cl)Cl)S(=O)(=O)c1ccccc1` showed an inhibition of 42.6%. In the case of `COc1cc(/C=C2/CCC/C(=C\c3cc(O)c(OC)c(Cl)c3)C2=O)cc(Cl)c1O`, the inhibition is reported as 108% (active). With `Nc1ccc(S(=O)(=O)Nc2nccc(/C=C/c3cccc(Br)c3)n2)cc1` the inhibition was 36.8%. With `O=C(CSCc1ccccc1Cl)N1CCN(c2ccccn2)CC1` the inhibition was -30.9%. In the case of `CCc1ccc(CN(C)C(=O)c2cc(COc3cccc4cnccc34)on2)cc1`, the inhibition is reported as 80% (active). In the case of `COc1cccc(/C=N/NC(=O)c2cc3c(OC)ccc(OC)c3[nH]2)c1O`, the inhibition is reported as 48.6%. For `O=C(O)c1ccc(N/N=C/c2ccc(OC(=O)c3ccccc3Cl)cc2)cc1`, the inhibition was 7.7%. For `CS(=O)(=O)N1CCC(C(=O)Nc2cc(Cl)c(Cl)cc2Cl)CC1`, the inhibition was 30.2%. With `COc1cccc(CN(C)C(=O)c2cc(COc3ccc4ncccc4c3)on2)c1` the inhibition was 56.4% (active). With `COc1ccc(CCNC(=O)c2ccc3c(c2)N(Cc2ccccc2)CCS3)cc1OC` the inhibition was -41.1%. With `COc1ccc(NC(=O)c2cccc(S(=O)(=O)Nc3ccc(Br)cc3)c2)cn1` the inhibition was 23.8%. In the case of `CN(C)S(=O)(=O)Oc1ccc(C(=O)Nc2cccc(C(F)(F)F)c2)cc1`, the inhibition is reported as 36.5%. In the case of `Nc1nonc1-n1nnc(C(=O)N/N=C/c2cc(Br)ccc2O)c1CNc1ccccc1`, the inhibition is reported as 56.5% (active). With `CC(C)(C)c1ccc(-c2noc(CCC(N)=O)n2)cc1` the inhibition was 73.6% (active). Work on `COc1cc(/C=C2/CCc3ccccc3C2=O)cc(OC)c1OC` yielded an inhibition of -23.8%. Molecule `O=C(c1ccc(S(=O)(=O)N2CCCCC2)cc1)N1CCN(CCN2C(=O)c3cccc4cccc(c34)C2=O)CC1` has an inhibition of 31%. For `COc1ccc(-c2cc3nc(C)n(N)c(=O)c3s2)cc1`, the inhibition was 78.3% (active). With `COc1ccc(C(=O)Nc2nc3ccccc3s2)c(OC)c1` the inhibition was 88% (active). `O=C(O)CCn1cc(/C=C/C(=O)c2ccc(Cl)cc2)c(-c2cccc(Br)c2)n1` showed an inhibition of -4.4%. Work on `CC(C)COc1ccc(C(=O)Nc2sc3c(c2C(=O)O)CC(C)(C)OC3)cc1` yielded an inhibition of 35.4%. For `O=C(COc1ccc(Br)cc1Cl)NC(=S)N1CCc2ccccc21`, the inhibition was 104% (active). In the case of `C=CCC1(CC=C)CCCN1C(=O)c1cc(COc2ccc(C)nc2)on1`, the inhibition is reported as 52.5% (active). For `COc1nc(Nc2nc3ccccc3c(=O)[nH]2)nc2ccc(C)cc12`, the inhibition was 67.4% (active). Molecule `COc1ccc(S(=O)(=O)NC(C)C(=O)Nc2cccc([N+](=O)[O-])c2)cc1` (stereo not given) has an inhibition of 36.7%. In the case of `O=C(NC(c1ccc(Cl)cc1)c1c(O)ccc2ccccc12)c1ccccc1` (stereo not given), the inhibition is reported as 78.3% (active). `O=C(Nc1nc2cc3c(cc2s1)OCCO3)c1ccco1` gave an inhibition of -31%. For `O=C(/C=C/c1ccc2c(c1)OCO2)Nc1nc(-c2ccccc2)cs1`, the inhibition was 103% (active). With `O=C(CSc1nc2scc(-c3ccccc3)c2c(=O)[nH]1)Nc1ccccc1` the inhibition was 32.9%. With `O=[N+]([O-])c1ccc2ncnc(N3CCN(Cc4ccc5c(c4)OCO5)CC3)c2c1` the inhibition was 97.2% (active). Work on `CC(=O)c1ccc(N2CCN(S(=O)(=O)c3ccc4c(c3)CC(C)N4C(C)=O)CC2)cc1` (stereo not given) yielded an inhibition of 47.2%. With `O=C(Nc1nnc(S(=O)(=O)N2CCCCCC2)s1)c1ccc(Br)cc1` the inhibition was -43.1%. With `CC(Oc1ccc(Br)cc1)c1nc2c3ccccc3nc(=S)n2[nH]1` (stereo not given) the inhibition was 101% (active). With `O=S(=O)(Nc1cccc2ncccc12)c1cccs1` the inhibition was 98.1% (active). For `Cc1cccc(C)c1OCC(=O)OC/C(O)=C(\C#N)c1nc2ccccc2[nH]1`, the inhibition was 101% (active). Molecule `CC1CN(C(=O)/C=C/c2ccc([N+](=O)[O-])s2)CC(C)O1` (stereo not given) has an inhibition of 41%. With `NS(=O)(=O)c1ccc(Sc2nc3ccccc3s2)c([N+](=O)[O-])c1` the inhibition was 35.3%. With `O=C(NC(=S)N(CCCCO)C1CCCCC1)c1sc2ccccc2c1Cl` the inhibition was 104% (active). For `COc1ccc(NC(=O)/C(Cl)=C(/Cl)S(=O)Cc2ccccc2)cn1` (stereo not given), the inhibition was 104% (active). For `CCC(C)Cn1c(C)nc2ccccc21` (stereo not given), the inhibition was 28%. For `Oc1ccc(N=Nc2ccc3c(c2)OCCO3)c2cccnc12`, the inhibition was 39.5%. With `NC(=O)c1ccc(N2CCN(S(=O)(=O)c3ccccc3)CC2)c([N+](=O)[O-])c1` the inhibition was 5.1%. Work on `C/C(=N\NC(=O)c1ccc(Br)cc1)C1C(=O)c2ccccc2C1=O` yielded an inhibition of -12.6%. Molecule `COc1ccc2c(c1)oc(=O)c1ccccc12` has an inhibition of -18.4%. With `CCCC1/C(=N/O)CC(c2ccccc2)NC1c1ccccc1` (stereo not given) the inhibition was 31.6%. Molecule `COc1ccccc1OCc1nnc(SCC(N)=O)n1-c1ccccc1` has an inhibition of 0.9%. `COc1cc(S(=O)(=O)NCc2ccncc2)ccc1Br` gave an inhibition of 45.8%. For `Cc1ccc(-n2ncc(Br)c(Br)c2=O)cc1`, the inhibition was 105% (active). `Cc1cc(C=O)c(C)n1-c1ccc(N2CCCCC2)c([N+](=O)[O-])c1` showed an inhibition of 47.6%. For `O=C(O)CCC(=O)c1ccc2ccc3cccc4ccc1c2c34`, the inhibition was 50% (active).
